Experiment [1] deals with Ribosomal protein S6 kinase alpha-6 (Homo sapiens) (UniProt Q9UK32). The note with it: at 1 µM.
Experiment [2] concerns the target T1, Serine/threonine-protein kinase Sgk1 (Homo sapiens) (UniProt O00141).
T1 sequence (whole entry): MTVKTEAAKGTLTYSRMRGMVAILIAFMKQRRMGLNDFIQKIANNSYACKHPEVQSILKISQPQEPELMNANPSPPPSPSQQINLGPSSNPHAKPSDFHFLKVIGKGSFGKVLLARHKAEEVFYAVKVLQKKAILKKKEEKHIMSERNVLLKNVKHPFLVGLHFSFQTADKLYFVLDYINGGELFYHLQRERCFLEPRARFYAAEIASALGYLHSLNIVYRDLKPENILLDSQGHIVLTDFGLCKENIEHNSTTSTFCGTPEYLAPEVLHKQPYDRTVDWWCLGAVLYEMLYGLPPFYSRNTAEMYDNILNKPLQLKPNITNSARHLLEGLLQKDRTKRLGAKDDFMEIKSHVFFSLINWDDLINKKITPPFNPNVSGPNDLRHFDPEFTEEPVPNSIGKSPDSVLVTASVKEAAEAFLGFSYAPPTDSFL
The settings on record: at 0.1 µM.

For experiment [3], the target named is T1, Serine/threonine-protein kinase Sgk1 (Homo sapiens). The note with it: at 1 µM.
For experiment [4], the target named is T2, Serine/threonine-protein kinase Sgk2 (Homo sapiens) (UniProt Q9HBY8).
T2 sequence (whole entry): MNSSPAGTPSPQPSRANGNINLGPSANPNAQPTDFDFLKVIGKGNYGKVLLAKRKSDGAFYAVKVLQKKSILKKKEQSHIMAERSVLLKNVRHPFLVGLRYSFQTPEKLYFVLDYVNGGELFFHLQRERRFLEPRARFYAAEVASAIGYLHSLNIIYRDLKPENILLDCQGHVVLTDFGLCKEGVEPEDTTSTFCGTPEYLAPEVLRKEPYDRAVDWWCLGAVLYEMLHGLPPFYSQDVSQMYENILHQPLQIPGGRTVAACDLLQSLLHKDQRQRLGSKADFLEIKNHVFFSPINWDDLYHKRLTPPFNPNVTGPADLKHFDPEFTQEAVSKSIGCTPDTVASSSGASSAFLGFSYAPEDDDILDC
The settings on record: at 0.1 µM.

Experiment [5] addresses T2, Serine/threonine-protein kinase Sgk2 (Homo sapiens). The settings on record: at 1 µM.
Experiment [6] deals with T3, Serine/threonine-protein kinase Sgk3 (Homo sapiens) (UniProt Q96BR1).
T3 sequence (whole entry): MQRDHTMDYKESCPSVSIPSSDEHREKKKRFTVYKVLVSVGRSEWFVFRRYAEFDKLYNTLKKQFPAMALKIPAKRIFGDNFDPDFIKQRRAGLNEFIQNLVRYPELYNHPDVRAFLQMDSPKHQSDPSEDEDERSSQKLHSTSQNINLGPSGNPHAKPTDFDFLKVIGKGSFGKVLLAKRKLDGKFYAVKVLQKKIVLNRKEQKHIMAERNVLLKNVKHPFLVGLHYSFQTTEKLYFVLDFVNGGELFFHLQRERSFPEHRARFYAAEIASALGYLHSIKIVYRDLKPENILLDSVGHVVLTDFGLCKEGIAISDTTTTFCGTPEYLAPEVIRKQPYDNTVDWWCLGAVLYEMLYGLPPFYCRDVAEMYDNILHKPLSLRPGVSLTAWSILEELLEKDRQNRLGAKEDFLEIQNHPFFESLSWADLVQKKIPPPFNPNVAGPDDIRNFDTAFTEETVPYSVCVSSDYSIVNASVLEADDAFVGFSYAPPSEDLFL
The settings on record: at 0.1 µM.

For experiment [7], the target named is T3, Serine/threonine-protein kinase Sgk3 (Homo sapiens). The note with it: at 1 µM.
For experiment [8], the target named is 5'-AMP-activated protein kinase catalytic subunit alpha-1 (Homo sapiens) (UniProt Q13131). The settings on record: at 0.1 µM.
Experiment [9] shares this target. The note with it: at 1 µM.
Experiment [10] deals with 5'-AMP-activated protein kinase catalytic subunit alpha-2 (Homo sapiens) (UniProt P54646). The note with it: at 0.1 µM.
Experiment [11] shares this target. The settings on record: at 1 µM.
Experiment [12] has as its target T4, NUAK family SNF1-like kinase 1 (Homo sapiens) (UniProt O60285).
T4 sequence (whole entry): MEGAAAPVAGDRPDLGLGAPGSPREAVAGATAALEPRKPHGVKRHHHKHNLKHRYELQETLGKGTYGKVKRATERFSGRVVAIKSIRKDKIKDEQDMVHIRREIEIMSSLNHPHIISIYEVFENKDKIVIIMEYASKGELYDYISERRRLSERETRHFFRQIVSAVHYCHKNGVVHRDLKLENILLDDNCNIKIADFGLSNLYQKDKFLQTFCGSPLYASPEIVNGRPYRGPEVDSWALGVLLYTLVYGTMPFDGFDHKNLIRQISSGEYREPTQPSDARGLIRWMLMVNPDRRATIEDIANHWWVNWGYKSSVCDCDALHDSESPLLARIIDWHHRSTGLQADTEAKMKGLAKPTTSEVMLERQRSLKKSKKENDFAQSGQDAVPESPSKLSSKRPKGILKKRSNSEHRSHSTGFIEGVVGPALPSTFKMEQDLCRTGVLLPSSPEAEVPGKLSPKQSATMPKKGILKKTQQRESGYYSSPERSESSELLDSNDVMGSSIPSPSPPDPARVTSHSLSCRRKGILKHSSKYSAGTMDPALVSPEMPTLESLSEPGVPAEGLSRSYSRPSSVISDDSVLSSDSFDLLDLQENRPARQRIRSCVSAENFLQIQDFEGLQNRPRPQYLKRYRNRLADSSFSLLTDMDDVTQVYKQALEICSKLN
The note with it: at 0.1 µM.

The target in experiment [13] is T4, NUAK family SNF1-like kinase 1 (Homo sapiens). The note with it: at 1 µM.
The target in experiment [14] is T5, Serine/threonine-protein kinase BRSK1 (Homo sapiens) (UniProt Q8TDC3).
T5 sequence (whole entry): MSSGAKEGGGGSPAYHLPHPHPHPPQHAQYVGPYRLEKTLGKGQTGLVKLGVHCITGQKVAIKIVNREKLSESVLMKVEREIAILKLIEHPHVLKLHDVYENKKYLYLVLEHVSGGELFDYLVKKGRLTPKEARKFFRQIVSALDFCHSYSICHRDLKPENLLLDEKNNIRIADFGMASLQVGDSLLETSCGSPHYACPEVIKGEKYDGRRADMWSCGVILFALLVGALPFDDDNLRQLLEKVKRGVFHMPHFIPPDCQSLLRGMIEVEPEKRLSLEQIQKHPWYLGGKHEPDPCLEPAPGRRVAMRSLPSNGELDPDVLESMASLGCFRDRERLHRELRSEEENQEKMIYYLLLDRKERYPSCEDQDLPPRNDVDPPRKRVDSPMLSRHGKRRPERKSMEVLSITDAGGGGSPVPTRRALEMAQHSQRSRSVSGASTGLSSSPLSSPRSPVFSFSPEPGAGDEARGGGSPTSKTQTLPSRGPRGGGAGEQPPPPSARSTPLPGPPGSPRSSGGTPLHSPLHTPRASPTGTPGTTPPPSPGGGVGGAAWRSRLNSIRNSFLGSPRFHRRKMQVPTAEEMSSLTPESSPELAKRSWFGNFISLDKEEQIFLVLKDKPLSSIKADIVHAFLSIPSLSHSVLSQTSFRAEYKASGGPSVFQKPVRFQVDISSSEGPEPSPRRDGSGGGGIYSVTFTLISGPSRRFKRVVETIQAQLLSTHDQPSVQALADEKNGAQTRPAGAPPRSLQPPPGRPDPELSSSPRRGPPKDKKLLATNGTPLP
The note with it: at 0.1 µM.

Experiment [15] has as its target T5, Serine/threonine-protein kinase BRSK1 (Homo sapiens). The settings on record: at 1 µM.
For experiment [16], the target named is T6, Serine/threonine-protein kinase BRSK2 (Homo sapiens) (UniProt Q8IWQ3).
T6 sequence (whole entry): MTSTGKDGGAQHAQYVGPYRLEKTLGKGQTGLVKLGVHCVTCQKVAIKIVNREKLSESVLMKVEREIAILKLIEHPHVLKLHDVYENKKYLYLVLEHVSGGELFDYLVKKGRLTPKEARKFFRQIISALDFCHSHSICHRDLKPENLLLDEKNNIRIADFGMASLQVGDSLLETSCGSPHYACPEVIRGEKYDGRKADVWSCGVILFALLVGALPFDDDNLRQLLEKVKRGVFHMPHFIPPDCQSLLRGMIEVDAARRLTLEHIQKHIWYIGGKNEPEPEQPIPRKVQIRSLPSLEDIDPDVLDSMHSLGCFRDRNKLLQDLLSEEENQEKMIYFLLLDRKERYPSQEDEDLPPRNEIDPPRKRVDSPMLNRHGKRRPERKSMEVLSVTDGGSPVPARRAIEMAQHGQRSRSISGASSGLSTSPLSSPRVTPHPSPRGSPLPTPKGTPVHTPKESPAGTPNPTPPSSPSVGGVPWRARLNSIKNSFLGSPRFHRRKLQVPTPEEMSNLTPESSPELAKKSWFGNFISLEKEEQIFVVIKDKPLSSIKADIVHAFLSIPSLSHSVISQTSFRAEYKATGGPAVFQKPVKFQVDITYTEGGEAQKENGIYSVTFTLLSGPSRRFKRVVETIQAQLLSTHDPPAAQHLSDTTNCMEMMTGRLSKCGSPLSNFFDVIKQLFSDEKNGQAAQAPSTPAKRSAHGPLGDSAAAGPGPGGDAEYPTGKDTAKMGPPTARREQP
The note with it: at 0.1 µM.

The target in experiment [17] is T6, Serine/threonine-protein kinase BRSK2 (Homo sapiens). The settings on record: at 1 µM.
Experiment [18] deals with Calcium/calmodulin-dependent protein kinase type 1D (Homo sapiens) (UniProt Q8IU85). The note with it: at 0.1 µM.
The target is the same in experiment [19]. The note with it: at 1 µM.
Experiment [20] has as its target Calcium/calmodulin-dependent protein kinase type II subunit alpha (Homo sapiens) (UniProt Q9UQM7). The note with it: at 0.1 µM.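 Also: reported values are averages (mean inhibition of CAMK2A).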

Sequence of Ribosomal protein S6 kinase alpha-6 (Homo sapiens) (Q9UK32 whole entry): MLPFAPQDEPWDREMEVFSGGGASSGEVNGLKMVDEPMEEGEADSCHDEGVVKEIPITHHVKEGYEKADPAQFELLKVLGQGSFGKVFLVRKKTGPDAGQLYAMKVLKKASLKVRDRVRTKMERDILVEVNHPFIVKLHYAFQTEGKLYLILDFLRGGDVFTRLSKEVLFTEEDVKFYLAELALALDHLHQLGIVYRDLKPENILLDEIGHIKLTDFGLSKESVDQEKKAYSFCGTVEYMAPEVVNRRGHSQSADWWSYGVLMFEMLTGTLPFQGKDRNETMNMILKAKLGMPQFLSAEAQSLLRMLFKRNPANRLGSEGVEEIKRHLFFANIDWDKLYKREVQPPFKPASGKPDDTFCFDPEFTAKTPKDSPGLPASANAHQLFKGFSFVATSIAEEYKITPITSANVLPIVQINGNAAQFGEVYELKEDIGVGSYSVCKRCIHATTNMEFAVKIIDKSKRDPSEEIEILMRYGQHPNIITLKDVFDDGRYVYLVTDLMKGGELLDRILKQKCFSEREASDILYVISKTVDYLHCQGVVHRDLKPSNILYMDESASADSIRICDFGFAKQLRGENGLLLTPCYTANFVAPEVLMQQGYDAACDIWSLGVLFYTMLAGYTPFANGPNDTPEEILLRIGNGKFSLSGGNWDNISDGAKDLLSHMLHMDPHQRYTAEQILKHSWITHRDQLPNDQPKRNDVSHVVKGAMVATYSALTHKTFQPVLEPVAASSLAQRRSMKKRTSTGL
Sequence of 5'-AMP-activated protein kinase catalytic subunit alpha-1 (Homo sapiens) (Q13131 whole entry, looked up): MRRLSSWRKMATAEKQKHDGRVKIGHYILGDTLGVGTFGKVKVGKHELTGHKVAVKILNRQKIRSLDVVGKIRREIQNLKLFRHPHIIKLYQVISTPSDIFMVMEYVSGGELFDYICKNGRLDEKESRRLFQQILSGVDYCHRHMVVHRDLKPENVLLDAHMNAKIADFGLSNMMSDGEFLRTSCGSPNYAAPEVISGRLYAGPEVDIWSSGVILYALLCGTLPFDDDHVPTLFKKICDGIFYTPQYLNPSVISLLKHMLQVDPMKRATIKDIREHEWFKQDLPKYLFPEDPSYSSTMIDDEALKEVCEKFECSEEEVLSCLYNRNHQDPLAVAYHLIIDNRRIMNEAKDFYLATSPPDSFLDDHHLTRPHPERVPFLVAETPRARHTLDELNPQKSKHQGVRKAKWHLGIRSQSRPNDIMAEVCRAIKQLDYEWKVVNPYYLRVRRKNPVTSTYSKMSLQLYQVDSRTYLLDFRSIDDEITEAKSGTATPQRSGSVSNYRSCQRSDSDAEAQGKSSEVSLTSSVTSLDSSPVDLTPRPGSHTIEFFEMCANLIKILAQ
Sequence of 5'-AMP-activated protein kinase catalytic subunit alpha-2 (Homo sapiens) (P54646 whole entry, looked up): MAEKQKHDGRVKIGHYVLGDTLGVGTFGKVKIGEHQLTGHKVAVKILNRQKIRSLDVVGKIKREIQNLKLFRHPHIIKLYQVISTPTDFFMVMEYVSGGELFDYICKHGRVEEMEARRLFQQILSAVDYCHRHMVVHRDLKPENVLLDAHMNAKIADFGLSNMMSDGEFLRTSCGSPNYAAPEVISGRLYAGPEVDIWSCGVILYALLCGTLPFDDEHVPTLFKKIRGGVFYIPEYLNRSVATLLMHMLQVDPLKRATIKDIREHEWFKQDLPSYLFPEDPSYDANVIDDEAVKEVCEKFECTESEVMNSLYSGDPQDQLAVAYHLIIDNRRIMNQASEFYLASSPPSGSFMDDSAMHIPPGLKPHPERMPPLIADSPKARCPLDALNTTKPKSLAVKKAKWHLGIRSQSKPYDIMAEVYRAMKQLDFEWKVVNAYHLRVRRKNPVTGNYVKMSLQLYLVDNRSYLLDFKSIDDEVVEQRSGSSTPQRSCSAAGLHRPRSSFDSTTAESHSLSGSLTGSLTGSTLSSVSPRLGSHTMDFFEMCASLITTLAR
Sequence of Calcium/calmodulin-dependent protein kinase type 1D (Homo sapiens) (Q8IU85 whole entry, looked up): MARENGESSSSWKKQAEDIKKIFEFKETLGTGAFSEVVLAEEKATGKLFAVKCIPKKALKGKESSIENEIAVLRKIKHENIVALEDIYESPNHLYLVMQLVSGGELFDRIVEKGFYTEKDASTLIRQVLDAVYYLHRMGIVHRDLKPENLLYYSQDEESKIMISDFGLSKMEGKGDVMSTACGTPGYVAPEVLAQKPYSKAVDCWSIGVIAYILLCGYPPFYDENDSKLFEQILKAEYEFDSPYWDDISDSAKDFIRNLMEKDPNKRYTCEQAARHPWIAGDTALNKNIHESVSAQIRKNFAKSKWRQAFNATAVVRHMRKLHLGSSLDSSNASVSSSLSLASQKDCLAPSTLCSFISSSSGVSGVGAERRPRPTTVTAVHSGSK
Sequence of Calcium/calmodulin-dependent protein kinase type II subunit alpha (Homo sapiens) (Q9UQM7 whole entry): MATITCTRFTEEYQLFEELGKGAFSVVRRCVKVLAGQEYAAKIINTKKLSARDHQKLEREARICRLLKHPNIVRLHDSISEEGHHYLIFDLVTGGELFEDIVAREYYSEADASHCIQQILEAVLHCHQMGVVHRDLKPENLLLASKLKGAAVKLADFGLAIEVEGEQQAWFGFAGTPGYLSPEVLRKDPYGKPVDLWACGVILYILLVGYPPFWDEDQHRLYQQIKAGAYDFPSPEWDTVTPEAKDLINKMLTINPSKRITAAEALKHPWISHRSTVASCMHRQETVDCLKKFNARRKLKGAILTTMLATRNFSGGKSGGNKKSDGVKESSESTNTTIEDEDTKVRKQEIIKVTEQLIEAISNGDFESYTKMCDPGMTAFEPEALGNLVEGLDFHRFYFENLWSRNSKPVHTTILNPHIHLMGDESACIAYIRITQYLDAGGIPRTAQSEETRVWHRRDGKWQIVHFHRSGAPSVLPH

On to `N#Cc1c(NC(=O)c2ccc(F)cc2)sc2c1CCCC2`, for which the inhibition (commonly the change of the read-out against control, counted positive when it falls) in [1] was 0.81%; in experiment [2], 0.29%; in experiment [3] it was 2.65%; in experiment [4], -3.36%; in experiment [5] it was 0.76%; in experiment [6] it was -0.34%. The inhibition in experiment [7] was 1.54%; in [8], 1.88%; in experiment [9], 1.54%; in experiment [10], 0.31%; in experiment [11], 2.24%; in [12], -1.13%. Moreover, the inhibition stood at 2.02% in experiment [13]; 1.51% in [14]; 1.17% in experiment [15]; 0.78% in [16]; 2.38% in [17]; 0.76% in experiment [18]. In addition, the inhibition came to 0.45% in experiment [19] and 0.66% in experiment [20].

Consider `Clc1ccc(-c2nn3ncccc3c2-c2ccnc(Nc3ccccc3)n2)cc1`, for which the inhibition in experiment [1] was determined as 1.59%; in [2] it was 3.14%; in experiment [3] it was 1.09%; in [4], 1.58%; in [5], 0.53%; in experiment [6], 1.92%. For the same compound, the inhibition in experiment [7] is -1.01%; in experiment [8] it was 0.45%; in experiment [9], 0.54%; in experiment [10] it was 1.86%; in [11], 2.26%; in experiment [12], 0.79%. Moreover, the inhibition was 4.21% in experiment [13]; 0.06% in experiment [14]; 1.52% in experiment [15]; -0.16% in experiment [16]; -0.21% in experiment [17]; 2.4% in experiment [18]. The figures for the inhibition in experiment [19] and in experiment [20] were 1.17% and 0.95%, respectively.

For the compound `NS(=O)(=O)c1ccc(Nc2ncc(-c3ccccc3)o2)cc1`, the inhibition in experiment [1] turned out to be 4.32%; in experiment [2] it was 2.77%; in experiment [3] it was 13%; in [4], 2.15%; in experiment [5] it was 10.4%; in experiment [6], 1.86%. The inhibition in experiment [7] turned out to be 2.86%; in experiment [8] it was 4.14%; in [9], 11.5%; in experiment [10], 1.03%; in experiment [11], 9.24%; in [12], 10.7%. Moreover, the inhibition in experiment [13] turned out to be 37.2%; in experiment [14], 1.52%; in [15] it was 15.3%; in experiment [16], 2.58%; in [17], 17%; in [18] it was 0.42%. For the same compound, the inhibition in experiment [19] was found to be 0.85%; in [20] it was 4.27%.

(Values after ChEMBL document CHEMBL1961873, “Compounds: GSK PKIS; Assays: Nanosyn kinase panel” (2012).)
